About 16,000 (7.3%) of roughly 220,000 compounds were called active. Not shown: some 25% with an inconclusive outcome. The call rests on the fitted dose curve; in most records, active means well fitted inhibition curve with a large enough effect (not every such curve was filed as active); inconclusive means small, poorly fitted or top-dose-only effect, or another doubt; inactive means no such curve, though single readings can be large or run the other way. Only a selection was taken, and actives are over-represented in it overall.
Target: Aldehyde dehydrogenase 1A1 (Homo sapiens) (UniProt P00352)
Sequence (P00352 whole entry, looked up): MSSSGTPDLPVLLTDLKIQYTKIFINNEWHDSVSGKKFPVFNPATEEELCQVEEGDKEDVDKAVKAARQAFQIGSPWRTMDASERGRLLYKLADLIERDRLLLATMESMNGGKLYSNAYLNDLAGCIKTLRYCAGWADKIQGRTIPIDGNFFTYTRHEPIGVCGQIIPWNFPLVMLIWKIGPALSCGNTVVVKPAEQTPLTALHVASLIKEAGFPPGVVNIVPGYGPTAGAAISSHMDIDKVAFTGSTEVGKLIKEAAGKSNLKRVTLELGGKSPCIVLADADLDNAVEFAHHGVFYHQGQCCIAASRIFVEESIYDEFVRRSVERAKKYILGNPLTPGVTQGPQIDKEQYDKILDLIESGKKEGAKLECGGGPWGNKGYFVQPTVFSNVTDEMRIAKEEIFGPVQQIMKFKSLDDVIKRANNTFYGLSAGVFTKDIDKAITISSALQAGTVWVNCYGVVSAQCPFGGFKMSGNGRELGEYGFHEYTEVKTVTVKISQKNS
Experiment: qHTS Assay for Inhibitors of Aldehyde Dehydrogenase 1 (ALDH1A1);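 on activity, negative = inhibition: plate controls were no enzyme wells and a reference inhibitor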
Conditions: Purified ALDH1A1, NADH fluorescence, propionaldehyde substrate; series mostly up to 75.3 µM; activity, negative = inhibition: at the top concentration
Potency means the concentration at half of the fitted maximal effect.

Row | Compound | Potency | activity, negative = inhibition
1 | Cc1ccc(C)c(NC(=O)C2CCCN2C(=O)OC(C)(C)C)c1 (stereo not drawn) |  | -11.1% (inactive)
2 | CCOC(=O)c1c(NC(=O)C2(C)Cc3ccccc3C(=O)O2)sc2c1CCCC2 (stereo not drawn) |  | 23.1% (inactive)
3 | COC(=O)c1c(NC(=O)CN2C(=O)NC(CCc3ccccc3)C2=O)sc2c1CCCCC2 (stereo not drawn) | 20 µM (active) | 
4 | Cc1cc(C)cc(NC(=S)NCc2ccc(F)cc2)c1 |  | -1.59% (inactive)
5 | COCCNC(=S)N(Cc1cccnc1)Cc1ccc(OC)c(OC)c1 |  | 12.2% (inactive)
6 | CC1CCN(c2ccc(S(=O)(=O)Nc3cc(C(=O)O)cc(C(=O)O)c3)cc2[N+](=O)[O-])CC1 |  | 5.01% (inactive)
7 | O=C(CC1NCCNC1=O)Nc1ccc(Oc2ccccc2)cc1 (stereo not drawn) | 20 µM (active) | 
8 | C/C(=N/OC(=O)c1c(-c2c(F)cccc2Cl)noc1C)c1cnccn1 |  | -4.17% (inactive)
9 | O=C(C1CCCN1S(=O)(=O)c1ccc(Br)cc1)N1CCOCC1 (stereo not drawn) |  | 1.94% (inactive)
10 | COc1ccc(C)cc1NC(=O)CSc1ccc(Cl)cc1 |  | -6.49% (inactive)
11 | Cc1c(CCO)sc[n+]1CC(=O)OC12CC3CC(CC(C3)C1)C2 |  | 5.18% (inactive)
12 | CCC1(CC)NC(=O)N(CC(=O)OCC(=O)NC(=O)c2ccccc2)C1=O |  | -4.7% (inactive)
13 | CCOC(=O)N1CCN(C(=O)Cc2ccc(-n3c(=S)[nH]c4ccccc4c3=O)cc2)CC1 |  | -10.4% (inactive)
14 | CCCCn1nc(C(=O)Nc2ccc(S(=O)(=O)Nc3ncccn3)cc2)c2ccccc2c1=O |  | 1.98% (inactive)
15 | O=C(CC(=O)N/N=C\c1ccc(F)cc1)NCCc1ccccc1 |  | 3.28% (inactive)
16 | COC(=O)c1ccc(NC(=O)CSc2nnc(CNc3ccc(OC)cc3)n2C)cc1 | 28.2 µM (active) | 
17 | COc1cc(NC(=S)NNC(=O)CC(C)C)c(OC)cc1Cl | 25.1 µM (active) | 
18 | Cc1cc(C(C)(C)C)cc(C)c1N |  | 1.92% (inactive)
19 | Cc1ccnc(N)c1 |  | -5.54% (inactive)
20 | O=C(Nc1ccc(N2CCN(C(=O)c3cccs3)CC2)cc1)c1cccnc1Cl |  | 0.829% (inactive)
21 | O=C(N/N=C/c1ccccn1)c1ccc(S(=O)(=O)N2CCCCCC2)cc1 |  | -7.41% (inactive)
22 | COc1ccc(S(=O)(=O)N2CCN(C(=O)c3cc(C)oc3C)CC2)cc1 |  | -3.86% (inactive)
23 | CCN(CC)C(=O)CSc1nc2ccccc2o1 |  | 0.852% (inactive)
24 | CC(C)CC(=O)NC(=S)Nc1cc(C(=O)O)ccc1Cl |  | 10.3% (inactive)
25 | Cc1cc(C)c(S(=O)(=O)NCC2CCC(C(=O)NCc3ccc4c(c3)OCO4)CC2)c(C)c1 (stereo not drawn) | 28.2 µM (active) | 
26 | O=C(Oc1ccc([N+](=O)[O-])cc1)c1ccc(Cl)c(S(=O)(=O)N2CCCCC2)c1 | 12.6 µM (active) | 
27 | COc1ccc(/C=C/C2=CC(C)(C)NC(=S)N2)c(OC)c1 | 0.708 µM (active) | 

Row | Compound | Potency | activity, negative = inhibition
28 | O=C(Nc1ccc2c(c1)C(=O)OC2)Nc1cccc2ccccc12 |  | 4.39% (inactive)
29 | CN1/C(=C\C(=O)c2cccnc2Cl)C(C)(C)c2ccccc21 |  | 3.43% (inactive)
30 | COc1ccc(N=Nc2ccc(O)c(P(=O)(c3ccccc3)c3ccccc3)c2)cc1 |  | 6.87% (inactive)
31 | O=C1[C@@H]2C(c3cccnc3)=NO[C@@H]2C(=O)N1c1ccc(Cl)cc1Cl | 3.55 µM (active) | 
32 | CCCc1nc2c([nH]1)C(c1cccnc1)C(C#N)=C(N)O2 (stereo not drawn) | 7.94 µM (active) | 
33 | O=C(CCC(=O)NNc1nc2ccccc2c2nc(-c3ccccc3)nn12)NCCCN1CCCC1=O |  | 6.86% (inactive)
34 | COC(=O)C(NS(=O)(=O)c1ccc(F)cc1)c1ccccc1 (stereo not drawn) |  | 1.82% (inactive)
35 | COC(=O)c1cccc([N+](=O)[O-])c1CS(=O)(=O)c1ccc(C)cc1 |  | -4.92% (inactive)
36 | CCOC(=O)c1c(C)[nH]c(C(=O)COc2ccc3c(c2)OCO3)c1C |  | -4.6% (inactive)
37 | C/C=C(/C)C(=O)OC1Cc2c(ccc3ccc(=O)oc23)OC1(C)C (stereo not drawn) |  | 0.157% (inactive)
38 | CCOC(=O)C1=C(C)NC(C)=C(C(=O)OCC)C1c1ccccn1 |  | -5.2% (inactive)
39 | O=c1[nH]c(CN2CCOCC2)nc2cc(Cl)ccc12 |  | 5.97% (inactive)
40 | O=C(CCS(=O)(=O)c1ccccc1Cl)Nc1ccc(S(=O)(=O)Nc2ncccn2)cc1 |  | 9.04% (inactive)
41 | O=C(c1ccc(F)cc1)n1c(=S)nc2ccccn21 | 25.1 µM (active) | 
42 | CC1CCC2(CC1)NC(=O)N(Cc1nnc(-c3cccs3)o1)C2=O (stereo not drawn) |  | -3.25% (inactive)
43 | c1ccc(CCn2nnnc2CN2CCN(C3CCCC3)CC2)cc1 |  | -1.52% (inactive)
44 | CCOC(=O)c1sc(NC(=O)CCN2CCOCC2)c(C(=O)OCC)c1C | 17.8 µM (active) | 
45 | CC(c1ccco1)N(C(=O)COc1ccccc1[N+](=O)[O-])c1ccccn1 (stereo not drawn) |  | -2.13% (inactive)
46 | Cn1cccc1C(=O)N1CCC[C@@]2(CCN(Cc3nccs3)C2)C1 |  | -0.885% (inactive)
47 | CCOC(=O)Cn1c(N)c(C(=O)OC)sc1=S |  | -2.62% (inactive)
48 | Cc1ccc(COc2ccc(/C=N/NC(=O)CN3CCCCC3)cc2)cc1 |  | 8.06% (inactive)
49 | Cc1cc(C)c2c(-n3cccc3)c(NC(=O)OCc3ccccc3)sc2n1 |  | 5.3% (inactive)
50 | CC(=O)c1sc(NC(=O)CCCOc2ccccc2C)nc1C |  | 18.5% (inactive)
51 | CCc1cccc(C)c1NC(=S)N(CCCN1CCN(C)CC1)Cc1cccs1 |  | -3.58% (inactive)
52 | Cc1c(Cl)cnc(NC(=O)COC(=O)c2ccc(S(=O)(=O)NCc3ccco3)cc2)c1Cl | inactive | 
53 | Cn1cnnc1SCc1nnc(-c2ccccc2Br)o1 |  | -2.2% (inactive)

From PubChem BioAssay AID1030 (National Center for Advancing Translational Sciences (NCATS), 2008)
